From PubChem BioAssay (NCI)
Compounds without any hit were thinned out: in the full panel of roughly 83,000, 20% have a hit.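 Each cell line was grown in a 96-well plate and treated with one concentration of compound for 48 hours. Values below 10 were considered active.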 Active and inactive are the calls of the source.

Tested on: M14 melanoma
Assay: NCI-60 one-dose screen, 48 h (100 = growth as untreated, 0 = no growth, -100 = all killed)
Settings: 10 µM unless noted
Protocol: Growth inhibition of the M14 human tumor cell line is measured as a screen for anti-cancer activity. Cells are grown in 96 well plates and exposed to the test compound for 48 hours. Compounds are tested at a single concentration, which is 10^-5 M for most compounds. The reported endpoint is percent growth (GI% or GIPRCNT), where numbers from 0 - 100% represent growth inhibition, and numbers from -100% - 0 represent cell death. For example, a value of 40 represents 60% growth inhibition. A value of 0 means no net growth occurred over the course of the experiment. A value of -40 indicates 40% of cells at the beginning of the experiment died by the end of the experiment. A value of -100 means all cells are dead at the end of the experiment.
NCI-60 Human Tumor Cell Lines Screen was performed using the standard one-dose NCI protocol, which is described in more detail at https://dtp.cancer.gov/discovery_development/nci-60/default.htm.
Compounds with GIPRCNT values below 10 were considered active. Activity score was based on GIPRCNT using the following formula: […]
Score is 0 for GIPRCNT values of 100 or above, 50 for GIPRCNT values of 0, and 100 for GIPRCNT values of -100.

SMILES | growth
O=C(/C=C/c1ccc[nH]1)c1ccc(-n2ccc(C(F)(F)F)n2)cc1 | 94.5% (inactive)
Clc1nc(Cl)c2ncn(CCOCCn3cnc4c(Cl)nc(Cl)nc43)c2n1 | -84.9% (active)
COc1ccc(Nc2nc(N)nc3c2CCc2occc2-3)cc1 | 93.6% (inactive)
O=C(NNc1nc(Cl)nc(N2CCN(C(c3ccccc3)c3ccccc3)CC2)n1)c1ccccc1 | 10.5% (inactive)
COc1ccc(Cl)cc1NC(=O)c1c(NC(=O)C(F)(F)C(F)(F)F)sc2c1CCCCC2 | 0.83% (active)
CCCCCCCCOC(=O)c1ccc(O)c(OC)c1 | 106% (inactive)
COc1ccc2c(c1)OC1=C(C(=O)OC1)C2c1cc(OC)c(OC)c(OC)c1 (stereo not given) | 10.2% (inactive)
CCSc1ccc2c(c1)N(CCCN1CCN(C)CC1)c1ccccc1S2 | -86.9% (active)
O=C(OC(OC(=O)c1cc(Cl)cc(Cl)c1)c1cccc2ccccc12)c1ccccc1 (stereo not given) | 101% (inactive)
CC(=O)CCSc1ccc(OC(C)=O)cc1 | 103% (inactive)
[O-][n+]1ccccc1CCN(O)CCc1cccc[n+]1[O-] | 94.5% (inactive)
CC(=O)c1c(C)[nH]c(-c2nc3ccc(N4CCN(C)CC4)cc3[nH]2)c1-c1ccccc1 | 94.7% (inactive)
NC(=O)C1(N2CCCCC2)CCN(CCCC(=O)c2ccc(F)cc2)CC1 | 44.8% (inactive)
O=C1CCCCCCCCC(O)C(O)CCCC(c2cccs2)O1 (stereo not given) | 99.7% (inactive)
O=C(O)CCCCCCCCCCCCCCC(=O)O | 107% (inactive)
CCOC(=O)c1ccc(Nc2ccnc(SCC(=O)c3ccc(C#N)cc3)n2)cc1 | 50.5% (inactive)
COC(=O)C(c1ccccc1)C(CC(=O)c1ccccc1)c1ccccc1 (stereo not given) | 103% (inactive)
COc1cccc(-c2nc3occn3c2-c2ccnc(NCCCNS(=O)(=O)c3cccc(F)c3)n2)c1 | 60.9% (inactive)
O=C(Nc1ccc(F)cc1)c1c(NC(=O)C(F)(F)F)sc2c1CCCCC2 | -3.37% (active)
COc1ccccc1/C=C1\Oc2cc(OCCCN3CCCC3)ccc2C1=O | 100% (inactive)

SMILES | growth
COc1ccc(C(=O)c2cc3c(N)c(C(=O)Nc4cccc(Cl)c4C)sc3nc2C)cc1 | 5.63% (active)
CCCCCN1C=C/C(=C\C(=O)N(C)c2ccc(Br)cc2)c2ccccc21 | 104% (inactive)
C#CCNC(=O)[C@H](Cc1ccccc1)NC(=O)[C@]12CC[C@@H](C(=C)C)[C@@H]1[C@H]1CC[C@@H]3[C@@]4(C)Cc5c([nH]c6ccccc56)C(C)(C)[C@@H]4CC[C@@]3(C)[C@]1(C)CC2 | 96.4% (inactive)
C#Cc1cccc(NC(=O)Nc2ccc(NC(=O)CCl)cc2)c1 | 4.51% [8.25 µM] (active)
CCCNC(=O)Oc1ccc(/C(=C(\C)c2ccccc2)c2ccc(OCCN3CCCCC3)cc2)cc1 | 14.1% (inactive)
CCc1nc(C)cn1C(=O)OCc1nc2nc(Cl)nc(N3CCOCC3)c2[nH]1 | -56.8% (active)
COc1ccc(Nn2c(SCC(=O)Nc3nc(-c4ccc(Cl)cc4)cs3)nc(C)c2C)cc1 | 62.5% (inactive)
COc1ccc(/C=C2\COc3ccc(-c4ccccc4)cc3C2=O)cc1O | 22.9% (inactive)
COc1ccc(-c2ncc(-c3ccccc3)[nH]2)cc1OC | 119% (inactive)
COc1ccc(-c2c[nH]c(C(=O)O)c2-c2cc(OC)c3c(c2OC)OCO3)cc1 | 98.9% (inactive)
CN1CCCC1=Nc1ccccc1 | 117% (inactive)
O=c1[nH]c2c(s1)CCCC2CN1CCCCC1 (stereo not given) | 90.6% (inactive)
Nc1c(C(=O)Nc2ccc(Cl)cc2)cc(-c2nc3ccccc3s2)c(=O)n1NS(=O)(=O)c1ccc(Cl)cc1 | 98.2% (inactive)
O=S(=O)(c1cccc(NC2=Nc3cccc4cccc2c34)c1)N1CCCC1 | 69.5% (inactive)
Cc1cn(-c2cc(C(=O)Nc3cccc(C#Cc4cccc5[nH]nc(N)c45)c3)cc(C(F)(F)F)c2)cn1 | 11.5% (inactive)
COc1ccc(-c2nc(SC)nc(N3CCOCC3)c2C#N)cc1 | 111% (inactive)
COc1cc(NCCCN(CC(C)C)CC(C)C)c2ncccc2c1 | 91.4% (inactive)
CCCCCCNC(=O)Oc1ccc(/C(=C(/CC)Cc2ccccc2)c2ccc(OCCN(CC)CC)cc2)cc1 | 39.4% (inactive)
COc1ccc(/C(=C\c2ccccc2)C(=O)O)cc1OC | 98.3% (inactive)
CN(C)C(=O)c1cc2cnc(Nc3ccc(-c4csc5c(=O)cc(N6CCOCC6)oc45)cc3)nc2n1C1CCCC1 | -73.4% (active)
